The list is not random: actives were taken first. Their share in the collection is about 2.5%.
MEKK3 PB1 HTS: modulators of MEKK3-MEK5 PB1 binding, primary screen, biochemical, wildtype MEKK3, multiplex bead flow cytometry, Alexa488-MEK5 | bead-based flow cytometry, Alexa488-MEK5 binding to MEKK3; actives lie on both sides; 0 = blocked by unlabeled MEK5, 100 = vehicle | binding response (% of control), % at 10 µM | 1.4% of 290,000 active | AID 1529, 2009;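 active = binding response more than 3 SD above or below the average of its plate-row segment, actives on both sides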;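 also: Alexa488 bead fluorescence after subtracting the streptavidin-only scavenger bead signal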
GRK2 inh: compounds blocking aptamer binding on GRK2 – biochemical, human GRK2, bead flow cytometry, HTS, primary screen; 0.59% of 330,000 active; AID 488847, 2010; FAM-aptamer displacement from GRK2; inhibition of aptamer binding, % at 10 µM;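 active = inhibition of aptamer binding above 40%, roughly 3 SD of noise, on plates passing a quality check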;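 also: median bead fluorescence of bound FAM aptamer so fluorescent compounds give negative values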
Target sequence (P25098 whole entry, looked up): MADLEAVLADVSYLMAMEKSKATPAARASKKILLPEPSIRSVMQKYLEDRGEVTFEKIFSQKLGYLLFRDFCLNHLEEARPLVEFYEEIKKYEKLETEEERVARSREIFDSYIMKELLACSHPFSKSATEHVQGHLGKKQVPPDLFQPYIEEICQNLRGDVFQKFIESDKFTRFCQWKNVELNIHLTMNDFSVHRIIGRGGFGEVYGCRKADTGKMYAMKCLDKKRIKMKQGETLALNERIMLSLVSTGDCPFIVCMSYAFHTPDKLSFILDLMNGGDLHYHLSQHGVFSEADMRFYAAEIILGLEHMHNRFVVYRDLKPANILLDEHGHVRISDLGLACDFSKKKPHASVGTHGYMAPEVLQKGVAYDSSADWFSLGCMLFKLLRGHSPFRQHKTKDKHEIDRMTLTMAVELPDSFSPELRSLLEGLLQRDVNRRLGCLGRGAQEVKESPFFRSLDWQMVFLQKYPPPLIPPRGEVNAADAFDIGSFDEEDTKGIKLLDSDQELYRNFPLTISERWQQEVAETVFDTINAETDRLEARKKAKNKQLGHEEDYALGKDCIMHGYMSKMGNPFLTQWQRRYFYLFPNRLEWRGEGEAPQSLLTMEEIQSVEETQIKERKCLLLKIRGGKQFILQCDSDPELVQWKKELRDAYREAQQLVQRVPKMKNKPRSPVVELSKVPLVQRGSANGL
MEKK2wt PB1 HTS: modulators of MEK5 binding to wildtype MEKK2, primary screen, biochemical, multiplex bead flow cytometry, Alexa488-MEK5; Alexa488-MEK5 binding to MEKK2 WT; actives lie on both sides; 1.1% of 290,000 active; Mitogen-activated protein kinase kinase kinase 2 (Homo sapiens), Q9Y2U5; binding response (% of control), % at 10 µM; in the data active = binding response below about 67% or above about 130%
MEKK2mut PB1 HTS: MEK5 binding signal on mutant MEKK2 PB1, primary screen, biochemical, multiplex bead flow cytometry, Alexa488-MEK5 | percent response, % at 10 µM | Alexa488-MEK5 binding to MEKK2 mutant | 0.35% of 290,000 active; in the data active = percent response above about 24%, passing the limit was not always enough
GRK2 CP1: GRK2 aptamer-displacing inhibitors, retest, confirmation, biochemical, cherry pick 1, bead flow cytometry | aptamer displacement, % at 10 µM | shares compounds with GRK2 inh | bead-bound GRK2, FAM-aptamer displacement | AID 504451, 2011 | 4% of 2,000 active;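 active = aptamer displacement above 40%, near three times the noise of non-fluorescent compounds, on plates passing quality checks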;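 also: negative values mostly reflect intrinsic compound fluorescence rather than true enhancement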
Aptamer quench SP: counter-screen for GRK2 aptamer inhibitors: fluorescent aptamer quenchers; shares compounds with GRK2 inh; Carboxyfluorescein RNA aptamer on beads, flow cytometry quenching; active compounds read low; fluorescence response (% of DMSO), % at 10 µM; 2,000 tested, under 10 active; AID 504580;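 active = compounds that quench the bead-bound fluorescent RNA probe, cutting fluorescence to under half of the solvent control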;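 also: counterscreen run without GRK2 so only probe quenching by compound is measured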
GRK2 CP2: GRK2 aptamer-displacing inhibitors, hit retest, confirmation, biochemical, cherry pick 2, bead flow cytometry | shares compounds with GRK2 inh | bead-bound GRK2, FAM-aptamer displacement | inhibition of aptamer binding, % at 10 µM | 360 tested, under 10 active | AID 504782, 2011;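 active = inhibition of aptamer binding above 40%, about triple the noise seen with nonglowing compounds, on plates passing quality control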;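 also: negative values mostly come from compounds that fluoresce themselves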
FAM quench CP2: quenches fluorescent RNA aptamer, GRK2 hit artifact. shares compounds with GRK2 inh. carboxyfluorescein RNA aptamer beads, flow cytometry quenching; active compounds read low. fluorescence response vs DMSO, % at 10 µM. 360 tested, under 10 active. AID 588494;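 active = response vs DMSO under 50%, meaning signal dropped by over half, treated as fluorescence quencher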;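 also: labelled aptamer on streptavidin beads without GRK2 as a quench counter-screen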
Numbers stand for hits; i = inactive; nt = no result shown.

SMILES	MEKK3 PB1 HTS	GRK2 inh	MEKK2wt PB1 HTS	MEKK2mut PB1 HTS	GRK2 CP1	Aptamer quench SP	others
Cc1cccc(NC(=O)N2CCC(NC(=O)c3ccco3)CC2)c1	i	i	i	i	nt	nt
COc1ccc2ccccc2c1/C=N/NC(=S)NCCN1CCOCC1	i	i	i	i	nt	nt
CCOC(=O)CSc1c(-c2cccs2)[nH]c2ccccc12	i	i	i	i	nt	nt
CCOC(=O)c1cnc(SC2CC(=O)N(c3ccc(OC)c(OC)c3)C2=O)nc1N (stereo not drawn)	i	45	i	i	i	i
COc1cc(C2OCC3C(c4ccc(OC5OC(CO)C(O)C(O)C5O)c(OC)c4)OCC23)ccc1O (stereo not drawn)	i	i	i	i	i	i
COc1ccc(CNc2nc3ccccc3n2CCN2CCCCC2)cc1	i	i	i	i	nt	nt
O=C(NCc1ccccc1F)C1CCCN(S(=O)(=O)c2ccc(-n3cnnn3)cc2)C1 (stereo not drawn)	i	i	i	i	i	i
CC(=O)OCC1=C(C(=O)O)N2C(=O)C(NC(=O)Cn3nc(C(F)F)c(Cl)c3C)C2SC1 (stereo not drawn)	i	i	i	i	i	i
Cc1ccccc1C(=O)N1CCC(C(=O)Nc2ccc(F)cc2)CC1	i	i	i	i	nt	nt
O=Cc1nc(-c2ccc(Cl)cc2)n2ccccc12	i	i	i	i	nt	nt
COc1ccc(-c2c(-c3ccc(OCC(=O)NN)cc3O)n[nH]c2C)cc1OC	i	i	i	i	nt	nt
COc1cccc(N=c2oc3ccc(OC)cc3cc2-c2nc3ccccc3[nH]2)c1	i	i	i	i	nt	nt
CCCN(CCC)CCN1C(=O)C2C(C(=O)Nc3cccc(SC)c3)C3C=CC2(O3)C1C(=O)NC1CCCCC1 (stereo not drawn)	i	i	i	i	nt	nt
COc1ccccc1OCC(=O)N1CCN(c2ccccc2OC)CC1	i	i	i	i	nt	nt
O=C(CSc1oc(-c2cccs2)nc1S(=O)(=O)c1ccc(F)cc1)NCC1CCCO1 (stereo not drawn)	i	42	i	i	i	i
O=C(O)COc1cccc(NC(=O)c2ccccc2)c1	i	i	i	i	nt	nt
Cc1ccc(-c2[nH]c3ccccc3c2SCCNC(=O)c2cc3ccccc3oc2=O)cc1	i	i	i	i	nt	nt
CCCn1cnc2cc(NCc3ccc(Br)cc3)ccc21	i	i	i	i	i	i
CCN(CC(=O)NC1CCS(=O)(=O)C1)C(=O)c1cc(OC)c(OC)c(OC)c1 (stereo not drawn)	nt	60	nt	nt	i	i
COC(=O)C1CC(c2c(OC)cc(OC)cc2OC)=NO1 (stereo not drawn)	i	i	i	i	nt	nt	GRK2 CP2=i;FAM quench CP2=i
Cc1csc(CN(C)C(=O)CC2C(=O)NCCN2Cc2ccc(F)c(F)c2)n1 (stereo not drawn)	i	i	i	i	nt	nt
COc1ccc(-c2cc(C(=O)Nc3cccc(C(C)=O)c3)no2)cc1	i	i	i	i	i	i
COc1cc(/C=C(/NC(C)=O)C(=O)O)cc(Cl)c1OCc1ccc(Br)cc1	i	80	i	i	i	i
CCOc1c2c(nc3ccc(Cl)cc13)CCC2	i	i	i	i	nt	nt	GRK2 CP2=i;FAM quench CP2=i
O=C(Nc1ccccc1)c1ccc(CN2CCc3ccccc3C2)cc1	i	100	i	i	nt	nt	GRK2 CP2=i;FAM quench CP2=i
SMILES	MEKK3 PB1 HTS	GRK2 inh	MEKK2wt PB1 HTS	MEKK2mut PB1 HTS	GRK2 CP1	Aptamer quench SP	others
CCCn1c(=N)c(C(=O)NCc2ccc3c(c2)OCO3)cc2c(=O)n3cccc(C)c3nc21	i	78	i	i	i	i
O=C(COC(=O)Cc1ccc(Br)cc1)NC1CCCCC1	i	i	i	i	nt	nt
CCc1ccc(OCC(=O)N2c3ccccc3CCc3ccccc32)cc1	i	i	i	i	nt	nt
COc1ccccc1CNC(=O)C1CCCN(S(=O)(=O)c2ccc3c(c2)C(C)(C)C(=O)N3C)C1 (stereo not drawn)	i	i	i	i	i	i
COc1ccc(OC)c(NC(=O)COC(=O)c2c3c(nc4ccccc24)CCCC3)c1	i	73	i	i	i	i
Cc1[nH]n(-c2ccccc2)c(=O)c1/C=N/O	i	i	i	i	nt	nt
O=C(NC(=S)N1CCOCC1)C12CC3CCC(CC(C3)C1)C2	i	i	i	i	nt	nt
O=S(=O)(c1ccc(F)cc1)N1CCN(Cc2nnc(-c3ccccc3)o2)CC1	nt	i	nt	nt	nt	nt
Cc1ccc(NC2=NC(C(=O)Nc3ccc(C)c(C)c3)CC(=O)N2)cc1 (stereo not drawn)	i	i	i	i	i	i
COCCCNC(=O)c1ccc(OC)c(OC2CCN(C(C)C)CC2)c1	i	i	i	i	nt	nt
CN(CCCCCNC(=O)/C=N/O)Cc1ccccc1	i	nt	i	i	nt	nt
CC12CCC(c3nnc(SCc4ccc(Cl)cc4)nc31)C2(C)C (stereo not drawn)	i	i	i	i	nt	nt
Oc1ccc(-c2nccc(-c3ccc(Br)cc3)n2)cc1	i	i	i	i	i	i
Cc1cc(Cl)ccc1N(CC(=O)NCc1ccc2c(c1)OCO2)S(C)(=O)=O	i	100	i	i	i	i
Cn1nc(C(F)(F)F)c(C(=O)Nc2ccc(F)cc2F)c1Oc1cccc(Cl)c1	i	i	i	i	nt	nt
COc1ccc(CCN2C(=O)C(O)=C(C(C)=O)C2c2ccccc2OC)cc1OC (stereo not drawn)	i	i	i	i	nt	nt
Cc1sc2nc(SCC(=O)N3CCOCC3)[nH]c(=O)c2c1-c1ccccc1	i	93	i	i	nt	nt	GRK2 CP2=i;FAM quench CP2=i
COc1ccc(N2CCN(C(=O)c3cccc(Cn4cc(Cl)cn4)c3)CC2)cc1	i	i	i	i	nt	nt
O=C(c1ccc(-c2ccccc2)c(F)c1)C1CCCN(CCCn2cccn2)C1 (stereo not drawn)	i	i	i	i	i	i
CCOC(=O)c1c(-c2ccccc2)oc2ccc(OCC)cc12	i	i	i	i	nt	nt
Cc1cc(C)n2nc(-c3ccccc3)cc2n1	i	i	i	i	nt	nt

Assay outcomes as filed in PubChem.
